Drawing on article PMC12136788, this text covers binding signal for 22 molecules.

Where a chain is given by its changes, count along the chain named. The full ranking holds about 24,000 sequences; the median of “enrichment r” is about 0.99, and the highest 2% start at about 3.7. Shown is part of a subset that was picked to be rich in the highest values.

The labels stand for the following.
T1: UNK ZnF1-3 (human, UniProt Q9C0B0 31-174)
T1 sequence: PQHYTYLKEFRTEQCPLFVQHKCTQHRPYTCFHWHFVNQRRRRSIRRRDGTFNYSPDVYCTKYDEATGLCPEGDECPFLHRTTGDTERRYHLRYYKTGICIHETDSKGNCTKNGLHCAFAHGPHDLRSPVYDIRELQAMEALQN

B1: 17505014_17509309_214_5pUTR_ENSMUSG00000019370_ENSMUST00000019514|mouse|control|control (ssRNA)
RNA: GGGAGUUCUACAGUCCGACGAUCCAUGGCGAGGCACCGGUAUCCGGAGCUCGGGGAUCGAGGUUACUCUGGCGGCGGCAGCAGCUGCAGCAGCUCGAGCUCCGCCGCGCGUCCGCGCCUCCACACUCUUUGCCCGCAGCGCGCCAACAGAGGAUUGAGCAUCA
B2: chr8:80553714:80553715:+_ENSG00000104435_ENST00000220876|hu_mus|motif|central (ssRNA)
RNA: GGGAGUUCUACAGUCCGACGAUCAGCCUCCAGCUUUUUCUGAAUCUCCUCCAGAGACAGGUCUUUCUUCUUUGGAGAAGCGGGAGUUCGUGGAGCUUCUGAGAUGGGAGAUGGUGGCUUCAAGAUCAGCUCAAAAGCCUGGCCCAACAGAGGAUUGAGCAUCA
B3: chr11:100577090:100577091:-_ENSMUSG00000019173_ENSMUST00000107364|mus_hu|motif|central (ssRNA)
RNA: GGGAGUUCUACAGUCCGACGAUCCUGCACUGACCCCACUGUCCCCAUAUACAAGGGUUGGGGGGCAAGAGCAUGUGGCGGCUCCCAGCAAGGGAAAAUGGGAGAGCAGUAGAAAGGGGAGGAAGUGGGAAGAGCAGAAGAUCACAACAGAGGAUUGAGCAUCA
B4: chr1:89687925:89687926:+_ENSMUSG00000026289_ENSMUST00000027512|mus_hu|FALSE|FALSE (ssRNA)
RNA: GGGAGUUCUACAGUCCGACGAUCCCAGGACAGGGCUGCAGGAGCCCAUGUGCUUCUUCUGAGGAGGGCACUGGGGUCCUCCCAGCCCUGAGAGCCCCGUCAGUACUGUGCCCACAGCACAGCUUUGCAUCCUUUGUCCACACUCAACAGAGGAUUGAGCAUCA
B5: chr3:33038425:33038426:-_ENSG00000170266_ENST00000307363|hu_mus|FALSE|FALSE (ssRNA)
RNA: GGGAGUUCUACAGUCCGACGAUCGGUGGGAGGUCAGGCAAGGCGGGGCUGCAAAGUCACCAGCAGGGUACACACAUUCCAGAAAUGUAGCUUCCAUUCUAGCACAACAAAGGUGAUCCGUGUAACCAGAGUAGAGCUGUGCUCCAACAGAGGAUUGAGCAUCA
B6: 105885974_105886094_2527_3pUTR_ENSG00000135966_ENST00000393359|human|control|control (ssRNA)
RNA: GGGAGUUCUACAGUCCGACGAUCCAGCAGCGUGUGAAAGAGUUGCUGGCGGUGGGGUGGGUCUCGGCCCUCGGAGCACCACAGGCAGUAGUCCUCGGCCGCUGCAAAGUCCUGCAGCUCGUGCACCAGGAUAUGCAGCGCCUUCAACAGAGGAUUGAGCAUCA
B7: chr10:112657927:112657928:+_ENSG00000150593_ENST00000280154|hu_hu|motif|central (ssRNA)
RNA: GGGAGUUCUACAGUCCGACGAUCCAGAAAUGCCUUGUACCCAAAACAAGUGCUUAAAAAAAAAAAAAAAAAAAACUUGUGCGGACAACUCUUACAAUUCAGAUAUAUAUUUUUAUAACAUCUAAGACUGCAAGAGUUCUUAUACAACAGAGGAUUGAGCAUCA
B8: chr18:77179482:77179483:+_ENSMUSG00000090000_ENSMUST00000026487|mus_mus|FALSE|FALSE (ssRNA)
RNA: GGGAGUUCUACAGUCCGACGAUCAAGUAUGCUCCAAUCCGGGAGUGCUCCUGCCUCUGAUAAUCUGAUCUACAAGUGCAACUACAAUUAAAAAAAAAAAAAAAUCAGAUAGAUAGAAACUCUGGUUUUAUUGUCAACUUUACUCAACAGAGGAUUGAGCAUCA
B9: chr11:30000241:30000242:-_ENSMUSG00000020315_ENSMUST00000011877|mus_hu|FALSE|FALSE (ssRNA)
RNA: GGGAGUUCUACAGUCCGACGAUCUAUUUCCAACACAGCCUCACAAAAUUGAGGAACAGUUUAAAUACUGAGAUCUAAUCUAUAUAAUUUCAUUAAAAAAAAAAUCUGGCCUUCCCUCUGCACCUCAAACUUUUGUAACUUGGACAACAGAGGAUUGAGCAUCA
B10: chr10:112657927:112657928:+_ENSG00000150593_ENST00000280154|hu_hu|FALSE|FALSE (ssRNA)
RNA: B7 RNA with G82U, G83A
B11: chr17:65740002:65740003:+_ENSG00000130935_ENST00000581375|hu_hu|hu_hu_hu_mus_False|8_8 (ssRNA)
RNA: GGGAGUUCUACAGUCCGACGAUCAACAAAUCUUUCUUCCCUGGACGAACAGGAAGAUUCAUAUUAAAAAAAAUAUAUAUCCAUCAAGUUAGGUGUGGUGGCCACACCUUUACUCCCAGCACUUUGGGAAUAUAAUCUCUGAGUCAACAGAGGAUUGAGCAUCA
B12: chr11:30000241:30000242:-_ENSMUSG00000020315_ENSMUST00000011877|mus_hu|motif|central (ssRNA)
RNA: B9 RNA with U75G, A76G, U80G, A81G
B13: chr21:44329077:44329078:+_ENSG00000160194_ENST00000354250|hu_hu|motif|central (ssRNA)
RNA: GGGAGUUCUACAGUCCGACGAUCCUCCCGGCCUGAGGAGGGCUGAGGCAUCCUGAAUUUUGAGAGUUCGAGGUUGAGGUCGGAGAAGGUGUACGUGCUGUAGUCAUGAUGCUGCAGGUUCUUGUAGGUAGUGUUGUCAAACGGCAACAGAGGAUUGAGCAUCA
B14: chr17:62500844:62500845:-_ENSG00000108654_ENST00000583239|hu_mus|motif|central (ssRNA)
RNA: GGGAGUUCUACAGUCCGACGAUCUUGAUAAAAAUUCUUCUCAAAUUUGGGCAGCUCAUCAAGAUUCCACUUCUUUUUAACGGGUUUCUCCCCAGGAUUUCCAAACUUCUUUCCAGAGAGGGGUCCUGUUCUACUCCCUCCAAACAACAGAGGAUUGAGCAUCA
B15: chr5:116097646:116097647:+_ENSMUSG00000029518_ENSMUST00000031492|mus_mus|FALSE|FALSE (ssRNA)
RNA: GGGAGUUCUACAGUCCGACGAUCUAAAAAGCAUAAUUAGAAACUUUCAAUACAGAAAUAGUCCUAGCAAACCAUUUAAAAGUUGGUUGUUUGACAGGAGUUUCACAUCGGGCCCACCAGGGUACCAGUGUAGCCCUGAUUCUCCAACAGAGGAUUGAGCAUCA
B16: chr8:13019134:13019135:+_ENSMUSG00000031442_ENSMUST00000123811|mus_mus|FALSE|FALSE (ssRNA)
RNA: GGGAGUUCUACAGUCCGACGAUCUGGCUGACAGGGGCCUCCUGUUUCCAGAGAUCUCGGAGCACCAUCCCCUCCCAAACUAAGCAAGCCCAAGCAAAAAUAAAAAUUAAAAAUAAAAAAAAACCAAAAAACUUAGAGAUUUGCCAACAGAGGAUUGAGCAUCA
B17: chr1:225611761:225611762:-_ENSG00000143815_ENST00000272163|hu_mus|hu_hu_hu_mus_True|18_78 (ssRNA)
RNA: GGGAGUUCUACAGUCCGACGAUCCCAGGCCAUCGGCCUCUGACCACUUCACCCUCAGCAAAUUUCCUACUUGGCAUUUUCUAAAAUUAGUCUGGCCGCGCUCCGGCGGGAACUCCAGACGGCUCCCGACAGUCACCAGCAGCCCAACAGAGGAUUGAGCAUCA
B18: chr11:93905761:93905762:+_ENSMUSG00000020859_ENSMUST00000103168|mus_mus|FALSE|FALSE (ssRNA)
RNA: GGGAGUUCUACAGUCCGACGAUCCGCUGGCACCCCGGUAGAAAUAGAAAAGUGCACAAGCAGCAAAACAGAGAGAGAUACUAAGAUCGCAGAAUUAAUGACCACCGCCCCGCCAACAAAGCCAAACACAAACAGCAGCAUGCACAACAGAGGAUUGAGCAUCA
B19: chr8:13019134:13019135:+_ENSMUSG00000031442_ENSMUST00000123811|mus_mus|motif|central (ssRNA)
RNA: B16 RNA with U80G, A81G
B20: chr8:117868997:117868998:-_ENSG00000164754_ENST00000297338|hu_hu|motif|central (ssRNA)
RNA: GGGAGUUCUACAGUCCGACGAUCCACCCCUGCCUCAGAGAGGGCAGGGGGAUCAUCAAAGAUACCGCCAUCAUUAUUACGGAUAAGUUUGUCAUCUAAUAUUCCACCAUCAUUUCCUUCUCCAAAAUUAUCAUCCUUAUAUUGCAACAGAGGAUUGAGCAUCA
B21: chr8:86519384:86519385:+_ENSMUSG00000005469_ENSMUST00000005606|mus_mus|FALSE|FALSE (ssRNA)
RNA: GGGAGUUCUACAGUCCGACGAUCUAAAUUAGAUGCAUGGAACUCUAGGGCCCUCUGGCUGUUCGAUCCAACCCUCCCACCCCCAACCGGAAAAAAAAUAGAAAGAAAAAGAAAAAAUGAAAGAGAACCCAAGGGGCACAAGCACAACAGAGGAUUGAGCAUCA
B22: chr2:115689366:115689367:-_ENSMUSG00000027210_ENSMUST00000074285|mus_mus|FALSE|FALSE (ssRNA)
RNA: GGGAGUUCUACAGUCCGACGAUCUCUUUGAAGAACAGUCCCCCAAAAUCAUAAUAAGAAUUGGCUUAUGAAGCACAAACUAUAAAGAUCUGUUUGAAACUAAAGGACACAUGGACGGGGGGAACAAAGGCCGGGCAUGAAAACCAACAGAGGAUUGAGCAUCA

This assay deals with T1, UNK ZnF1-3. Description: nsRBNS (natural sequence RNA bind-n-seq); RBNS binding buffer (assumed for nsRBNS): 25 mM Tris pH 7.5, 150 mM KCl, 3 mM MgCl2, 0.01% Triton X-100, 500 ug/ml BSA, 20 U/ml SUPERase-In, 4 C; UNK is unkempt and MSI1 is Musashi-1; names of the RNAs are library labels; protein concentration not given here; high values mean tight binding.
B1 returned a binding signal of 0.975 enrichment R.
As to B2, the binding signal was 1.22 enrichment R.
B3 registered a binding signal of 1.93 enrichment R.
The figure for B4 is 0.419 enrichment R.
The figure for B5 is 1.42 enrichment R; for B6 it is 0.509 enrichment R.
The figure for B7 is 4.04 enrichment R; for B8 it is 2.98 enrichment R; for B9 it is 4.16 enrichment R.
Molecule B10 displayed a binding signal of 3.61 enrichment R.
The figure for B11 is 1.12 enrichment R; for B12 it is 3.58 enrichment R; for B13 it is 1.5 enrichment R.
With B14, the binding signal came out at 1.28 enrichment R.
With B15, the binding signal is 0.472 enrichment R.
Molecule B16 had a binding signal of 21.6 enrichment R.
For B17, the binding signal worked out at 1.27 enrichment R.
B18 came in with a binding signal of 2.57 enrichment R.
Take B19: the binding signal was 14.4 enrichment R.
The figure for B20 is 1.12 enrichment R; for B21 it is 6.04 enrichment R.
The figure for B22 is 2.13 enrichment R.
